# Experimental data: ChEMBL document CHEMBL4513160, “CO-ADD screening of MMV (CH) - Small Polar Library”
# In all, about 18,000 compounds went through this assay and fewer than 10 showed an effect of 50% or more. A selection follows.
# System: Pseudomonas aeruginosa
# Experiment: Antibacterial activity against Pseudomonas aeruginosa PAO397 [PAO1 d(mexAB-oprM) d(mexCD-oprJ) d(mexEF-oprN) d(mexJKL) d(mexXY) d(opmH)] (CO-ADD:GN_211); MIC in CAMBH media using NBS plates, by OD(600)
# Assay type: functional
# Conditions: Concentration 300 ug.mL-1, ASSAY_TEST Inhibition of Bacterial Growth, detection method Absorption (OD600), MEDIA CAMHB, plate type 384well, CORNING #3640, time 18 hr
row,Compound,Inhibition
1,CCNC(=O)CSc1nc(C)c(C)n1CCOC,3.04%
2,Cc1ccccc1CN1CCCN(CCC(N)=O)CC1,-4.93%
3,COCCNS(=O)(=O)C1CCCCC1,-6.37%
4,COC(=O)CNc1ccc2ccn(C)c(=O)c2c1,13.73%
5,CC(CO)Sc1ccc(S(=O)(=O)C(F)F)cc1 (stereo not drawn),16.44%
6,CN(C)C1(CNC(=O)c2cn[nH]c2)CCOCC1,-13.75%
7,NC(=O)NCC1CCN(Cc2ccccc2)C1 (stereo not drawn),-16%
8,O=C1CC(N2CCN(Cc3ccccc3)CC2)C(=O)N1 (stereo not drawn),-12.59%
9,CCn1ccc(C(=O)NCc2ccco2)n1,2.87%
10,c1ccc(C2=NCCN2)nc1,8.57%
11,CCN1CCN(CC(=O)Nc2ccc(C)cc2C)CC1,-4.07%
12,Fc1ccccc1CN1CCn2ccnc2C1,-12.72%
13,CC(C#N)CNC(=O)c1c(O)cc(F)cc1F (stereo not drawn),13.91%
14,Cn1cccc1CNCCNC(=O)c1ccn[nH]1,-19.28%
15,CN1Cc2cccn2CC1CNC(=O)NC1CCCC1 (stereo not drawn),-13.25%
16,CCc1nnc(NC2CCOC3(CCOCC3)C2)o1 (stereo not drawn),8.44%
17,OCc1cc(CNc2ncccn2)ccc1F,6.43%
18,COc1ccc(Br)c(S(=O)(=O)N(C)C)c1,-20.8%
19,COCCCOc1cnc(C#N)cn1,-8.76%
20,NCC1CCCOC1 (stereo not drawn),10.08%
21,CNC(=O)c1ccc(C)c(NC(=O)c2ccco2)c1,-0.03%

row,Compound,Inhibition
1,NCC1CCN(c2cnn(CC3CCC3)c(=O)c2)CC1,-9.55%
2,NC1CC(c2cc(NCC[C@H]3CCCN3)ncn2)C1 (stereo partly drawn),15.98%
3,COCCNCCNC(=O)c1ccc(Cl)c(C)c1,-10.19%
4,CN1CCC(CN(C)S(=O)(=O)c2ccccc2)CC1,-25.1%
5,Cc1nn(C)c(C)c1CCC(=O)NC1CCCNC1=O (stereo not drawn),6.16%
6,CCN(Cc1[nH]cnc1C)C1CCS(=O)(=O)C1 (stereo not drawn),6.36%
7,CC1CCCN(Cc2cc(=O)n(C)c(=O)n2C)C1 (stereo not drawn),8.23%
8,COc1ccc(C(=O)NCc2ccccn2)cc1F,-44.49%
9,COC(=O)CCCC(=O)N1CCC2(CCCC2)C1,14.7%
10,Cc1cc(N(C)C)nc(N2CCCC2C(=O)N(C)C)n1 (stereo not drawn),-8.5%
11,CN(c1ccccc1C(N)=O)S(=O)(=O)c1cccs1,-71.82%
12,Cc1cc(=O)n(C)cc1NC(=O)CCc1ccccn1,1.98%
13,COc1cc(F)c(S(=O)(=O)N(C)CC(N)=O)cc1OC,33.48%
14,CC(C)(C(=O)N1CC[S+]([O-])C(C)(C)C1)c1ccccc1 (stereo not drawn),12.17%
15,CCC(C)NC(=O)N1CCCN(C2CC2)CC1 (stereo not drawn),16.96%
16,CCOc1cc(C(=O)NC2=NCCS2)ccc1OC,13.17%
17,CC(C)(C)C(=O)Nc1ccc(N2CCNC(=O)C2)cc1,7.8%
18,CSc1ncccc1C(=O)N1CCCC(C)(C#N)C1 (stereo not drawn),-17.22%
19,COc1c(CNC(=O)c2cccs2)c(C)nn1C,-17.79%
20,NS(=O)(=O)CC1CCCN1CCSc1ccccc1 (stereo not drawn),-5.99%
21,CNc1nnc(SCc2csc(NC(C)=O)n2)s1,-5.82%

row,Compound,Inhibition
1,O=C(NCCCN1CCc2ccccc2C1)C1CC1,-1.62%
2,CC1(C)Cc2cccc(OCCN)c2O1,-35.66%
3,NC(=O)NC(=O)CCNS(=O)(=O)c1ccccc1Cl,13.15%
4,O=C1CCC(=O)N1CCSc1ccc2ccccc2n1,-6.71%
5,Cc1cc(NC(=O)CCn2ccnc2)no1,1.69%
6,CCOCC(=O)N(C)Cc1cccc2cnccc12,-38.69%
7,CCc1ccccc1CN,3.32%
8,CC1CN(c2cc(CN)ccn2)CCO1 (stereo not drawn),10.77%
9,COc1cccc(CN(C)CCN(C)C)c1OC,12.2%
10,CC(Cn1cccn1)NC(=O)CCc1ccc(F)cc1 (stereo not drawn),-50.8%
11,CC(C)(C)c1noc(CN2CCSCC2)n1,-15.23%
12,Cn1c(N)nc2cc(F)ccc21,-7.38%
13,CC1COCCN1Cc1cn2ccccc2n1 (stereo not drawn),15.25%
14,COCCCn1c(SC2CCCCNC2=O)n[nH]c1=O (stereo not drawn),-25.74%
15,CC(C)CC(NCCS(C)(=O)=O)c1ccccn1 (stereo not drawn),6.01%
16,COc1ccc(C)c(NC(=O)N(C)CCN(C)C)c1,-15.47%
17,CS(=O)(=O)NC(c1ccc(F)cc1)c1cccnc1 (stereo not drawn),-27.51%
18,Cc1cc(NC(=O)Nc2ccccn2)n(C)n1,4.35%
19,O=C(Cn1cc(Br)cn1)NC1CCc2nccn2C1 (stereo not drawn),-4.73%
20,CCc1ccc(CN2Cc3cnn(CCO)c3C2)nc1,18.58%
21,CC(C)N(CCOc1ccccc1C#N)CC(N)=O,-27.27%

row,Compound,Inhibition
1,OC(CNc1ncc(Cl)cc1F)CN1CCOCC1 (stereo not drawn),11.06%
2,CN(C(=O)COCC1CC1)c1nc2ccccc2n1C,4.52%
3,N#Cc1ccc(CN)cc1F,2.48%
4,CCN(C)CCNC(=O)c1cc(C2CC2)[nH]n1,-3.76%
5,CC(C)n1nccc1NC(=O)CN(C)Cc1ccco1,9.78%
6,CC(C)(C)SCC(=O)Nc1ccc(CS(N)(=O)=O)cc1,-2.55%
7,O=C(CN1CCNC(=O)C1)NCCOc1ccccc1,25.17%
8,CC(C)n1cc(C(=O)NCCN(C)S(C)(=O)=O)cn1,17.41%
9,CN(Cc1ccccc1)C(=O)NC1CCCCNC1=O (stereo not drawn),-2.06%
10,CC(c1ccc(F)cc1)N(C)C(=O)CCCN (stereo not drawn),-12.4%
11,COc1ccccc1OCC(C)N (stereo not drawn),15.24%
12,CNc1ccc(N2CCOCC2)nc1,-26.42%
13,CCOCC(=O)N1C[C@H](CO)C[C@H](CN2CCCC2)C1,-0.69%
14,COc1ccc(Cl)cc1NC(=O)N[C@@H]1CNCC[C@H]1O,-35.77%
15,NCCCc1cn[nH]c1,12.47%
16,NCC(O)CN1CCc2ccccc2C1 (stereo not drawn),-6.8%
17,CN(C)[C@@H]1CN(C(=O)c2ncccn2)C[C@H]1CO,3.69%
18,COc1ccc(CNC(=O)C2=COCCO2)cc1OC,2.02%
19,CCOc1cccc(NC(=O)c2ccc(C)[nH]c2=O)n1,14.98%
20,CC(C)C(=O)Nc1ccc(N2CCOCC2)nc1,4.38%
